# From PubChem BioAssay AID588664 (The Scripps Research Institute Molecular Screening Center, 2011)
# The campaign covered roughly 360,000 compounds. About 1,400 (0.39%) were called active. Rule as the data show it: active = inhibition above about 5% (passing the limit was not always enough); inactive = the rest. Many of the other results were omitted from the sample, so actives are more common in it than they were.
# Target: Tyrosine-protein kinase ABL1 (Homo sapiens) + Ras and Rab interactor 1 (Homo sapiens) (UniProt P00519+Q13671)
# Sequence (P00519 whole entry, looked up): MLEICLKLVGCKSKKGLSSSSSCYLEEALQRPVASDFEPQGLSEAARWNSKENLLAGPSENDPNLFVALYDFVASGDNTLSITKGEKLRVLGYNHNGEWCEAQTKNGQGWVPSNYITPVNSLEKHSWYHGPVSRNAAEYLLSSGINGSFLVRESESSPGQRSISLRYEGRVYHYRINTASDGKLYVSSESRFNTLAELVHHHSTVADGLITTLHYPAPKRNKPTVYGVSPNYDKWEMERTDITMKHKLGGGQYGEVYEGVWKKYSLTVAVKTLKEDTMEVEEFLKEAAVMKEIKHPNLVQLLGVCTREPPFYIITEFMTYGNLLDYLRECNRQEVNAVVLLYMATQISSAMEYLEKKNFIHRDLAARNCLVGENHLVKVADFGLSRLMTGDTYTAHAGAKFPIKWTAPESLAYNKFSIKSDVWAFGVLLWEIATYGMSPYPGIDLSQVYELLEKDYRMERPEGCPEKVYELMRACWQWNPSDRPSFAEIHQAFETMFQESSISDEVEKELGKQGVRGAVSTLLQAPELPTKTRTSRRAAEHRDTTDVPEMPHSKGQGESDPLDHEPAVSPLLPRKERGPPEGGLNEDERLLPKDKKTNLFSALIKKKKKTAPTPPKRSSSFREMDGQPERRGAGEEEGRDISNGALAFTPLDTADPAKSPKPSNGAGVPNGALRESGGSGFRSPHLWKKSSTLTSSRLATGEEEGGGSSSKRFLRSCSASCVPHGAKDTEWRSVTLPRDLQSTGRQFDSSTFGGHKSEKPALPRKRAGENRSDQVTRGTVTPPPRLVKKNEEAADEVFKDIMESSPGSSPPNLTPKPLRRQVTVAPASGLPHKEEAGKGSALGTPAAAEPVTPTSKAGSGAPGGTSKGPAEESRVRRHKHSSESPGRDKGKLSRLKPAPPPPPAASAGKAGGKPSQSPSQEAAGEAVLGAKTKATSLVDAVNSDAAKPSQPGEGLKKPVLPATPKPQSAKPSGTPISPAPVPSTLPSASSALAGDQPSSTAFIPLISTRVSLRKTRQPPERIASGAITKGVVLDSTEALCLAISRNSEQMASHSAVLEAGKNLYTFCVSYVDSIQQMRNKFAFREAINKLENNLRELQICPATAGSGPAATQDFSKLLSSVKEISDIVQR
# Sequence (Q13671 whole entry, looked up): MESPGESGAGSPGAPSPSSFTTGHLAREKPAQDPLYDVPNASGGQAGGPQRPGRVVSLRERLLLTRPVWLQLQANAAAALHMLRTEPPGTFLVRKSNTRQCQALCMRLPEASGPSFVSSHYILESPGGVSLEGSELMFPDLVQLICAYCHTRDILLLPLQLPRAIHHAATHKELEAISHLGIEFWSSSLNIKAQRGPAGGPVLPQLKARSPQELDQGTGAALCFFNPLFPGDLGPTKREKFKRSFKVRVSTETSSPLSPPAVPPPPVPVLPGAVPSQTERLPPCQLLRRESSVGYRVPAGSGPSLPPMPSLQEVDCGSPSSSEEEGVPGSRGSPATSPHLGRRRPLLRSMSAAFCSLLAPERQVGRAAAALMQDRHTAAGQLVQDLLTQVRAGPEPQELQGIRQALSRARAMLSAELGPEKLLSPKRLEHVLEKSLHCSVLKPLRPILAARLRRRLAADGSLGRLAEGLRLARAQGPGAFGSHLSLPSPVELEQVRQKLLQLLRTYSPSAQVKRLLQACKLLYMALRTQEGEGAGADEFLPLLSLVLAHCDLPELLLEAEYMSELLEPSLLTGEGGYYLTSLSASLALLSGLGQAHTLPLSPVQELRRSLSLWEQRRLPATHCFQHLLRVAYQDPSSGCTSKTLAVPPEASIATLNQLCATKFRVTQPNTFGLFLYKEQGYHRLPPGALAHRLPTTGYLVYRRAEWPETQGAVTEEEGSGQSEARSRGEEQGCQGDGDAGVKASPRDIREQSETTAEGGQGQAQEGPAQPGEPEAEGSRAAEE
# Assay: disruptors of human Abl and Rin1 association – biochemical, TR-FRET, primary screen (AID 588664)
# Conditions: TR-FRET Rin1/Abl binding, at 7.35 µM, stronger effect = higher value
row,Compound,inhibition
1,CCc1cc2c(N3CCN(c4nnc(CC)s4)CC3)ncnc2s1,7.4% (active)
2,Cc1nn(-c2ncc(C(F)(F)F)cc2Cl)c(=O)n1-c1ccccc1,7.67% (active)
3,O=C(c1ccc(-n2cnnn2)cc1)N1CCN(C(c2ccccc2)c2ccccc2)CC1,1.41% (inactive)
4,COc1ccc(CNC(=O)C2CCCC2)cc1,-1.61% (inactive)
5,NS(=O)(=O)c1ccc(CCNC(=O)Nc2ccc(Cl)cc2)cc1,7.48% (active)
6,O=S1(=O)CCN(C2CCCCCCCCCCC2)CC1,1.94% (inactive)
7,O=C(Nc1nn(Cc2ccccc2F)cc1Br)c1cccs1,-1.24% (inactive)
8,CCn1c(SCC(=O)Nc2ccc(OC)c(OC)c2)nnc1-c1c[nH]c2ccccc12,3.38% (inactive)
9,CCc1cc2c(NC3CCCC3)ncnc2s1,-2.86% (inactive)
10,NC(=O)c1ccc(CN2CCC(Cc3ccccc3)CC2)cc1,1.83% (inactive)
11,Cc1ccccc1CN1CCN(CC(=O)NCc2ccccn2)C1=O,-1.59% (inactive)
12,CCOC(=O)C1CCCN(C(=O)c2ccc(C)c(S(=O)(=O)N3CCCCC3)c2)C1 (stereo unspecified),2.16% (inactive)
13,Cc1cccc(C)c1NC(=O)CNC(=O)c1ccc2c(c1)OCCO2,1.15% (inactive)
14,O=C(NC(=S)Nc1ccc(S(=O)(=O)Nc2ncccn2)cc1)c1cccc(Br)c1,-0.5% (inactive)
15,COC(=O)c1ccccc1OCC(=O)N1CCN(c2ccc(Cl)cc2)CC1,3.93% (inactive)
16,O=C(Cn1cnc2cc([N+](=O)[O-])ccc2c1=O)NC(=O)NCc1ccccc1,-4.46% (inactive)
17,CC(C)(C)NC(=O)NC(=O)COC(=O)Cn1c(C(F)(F)F)nc2ccccc21,2.76% (inactive)
18,COc1cccc(N2C(=O)C3CCCN3C2c2ccc(F)cc2)c1 (stereo unspecified),1.17% (inactive)
19,CN(C)c1ccc(/C=N/NC(=O)C(O)c2ccc(Br)cc2)cc1 (stereo unspecified),0.79% (inactive)
20,Cc1ccc(C)c(NS(=O)(=O)c2ccc(OCC(=O)NCc3cccnc3)cc2)c1,2.47% (inactive)
21,CCN(Cc1ccccc1)C(=O)CCS(=O)(=O)c1ccc2c(c1)oc(=O)n2C,-4.23% (inactive)
22,O=C(COc1ccc([N+](=O)[O-])cc1)Nc1cccc(C(=O)Nc2ccccc2C(=O)O)c1,2.02% (inactive)
23,Cc1cccc(N)c1SC1CCCCC1O (stereo unspecified),-2.16% (inactive)

row,Compound,inhibition
1,O=C(O)c1cccc2c1C(=O)N(C1CCCC1)C2,-1.46% (inactive)
2,CCCOc1ccc(C2C(C(=O)c3ccc(C)o3)=C(O)C(=O)N2CCCn2ccnc2)cc1 (stereo unspecified),-89.7% (inactive)
3,NS(=O)(=O)c1ccc(CCNC(=S)Nc2ccc(S(N)(=O)=O)cc2)cc1,-1.51% (inactive)
4,O=C(CSCc1ccc([N+](=O)[O-])cc1)Nc1cccc(C(=O)Nc2ccccc2C(=O)O)c1,11.8% (active)
5,COc1ccc(-c2cc(C(F)(F)F)n3nc(C(=O)N4CCOCC4)c(Cl)c3n2)cc1,0.58% (inactive)
6,C[C@@H]1CN([C@@H](C)CO)S(=O)(=O)c2ccc(-c3ccc(C(=O)N(C)C)cc3)cc2O[C@@H]1CN(C)Cc1ccccc1C(=O)O,-1.93% (inactive)
7,Cc1cc(NC(=O)CSCc2ccccc2C)no1,-2.34% (inactive)
8,O=C(NNc1c2ccccc2nc2ccccc12)c1cc2ccccc2cc1O,5.94% (active)
9,Cc1ccc(NC(=O)OCCNC(=O)c2ccncc2)cc1,1.62% (inactive)
10,O=C(Nc1ccc2c(c1)[C@@H]1C[C@@H](CC(=O)N3CCCCC3)O[C@@H](CO)[C@@H]1O2)NC1CCCCC1,2.19% (inactive)
11,Cc1c(CCC(=O)O)c(=O)oc2c(C)c(OCc3ccccc3Cl)ccc12,1.81% (inactive)
12,CCOC(=O)N1CCN(C(=O)c2cn(C)c3ccc(S(=O)(=O)N(CC)CC)cc3c2=O)CC1,-0.08% (inactive)
13,CNS(=O)(=O)c1ccc(NC(=O)Nc2ccc3c(c2)OCO3)cc1,-0.38% (inactive)
14,Cc1cc(C)c(C(N)=O)c(Cl)n1,-1.52% (inactive)
15,COc1ccc(NC(=O)CSCc2ccc([N+](=O)[O-])cc2)cc1OC,0.28% (inactive)
16,COc1ccccc1C(=O)COC(=O)CSCC(=O)Nc1cc(C)on1,-2.09% (inactive)
17,CCOc1ccc(-n2c(SCC(=O)NC3CCS(=O)(=O)C3)nnc2-c2cccnc2)cc1 (stereo unspecified),5.73% (active)
18,Oc1cccc2cc(-c3ccncc3)cnc12,13.3% (active)
19,CN(C)c1ccc(N/C=C/C(=O)C(F)(F)F)cc1,7.5% (active)
20,CCCCN(CC)CCNC(=O)c1[nH]c(C)c(C(C)=O)c1C,6.51% (inactive)
21,COc1ccc(CNC(=O)c2cc(C(=O)C3CC3)c[nH]2)cc1,11.6% (active)
22,CN(C(=O)c1cccc(NC(=O)Cc2ccc(NC(=O)C3CCN(C(=O)C4CCCCC4)CC3)cc2)c1)C1CCC1,0.86% (inactive)
23,Cc1cc(-c2ccc(C)c(S(=O)(=O)NC(C)Cc3ccco3)c2)on1 (stereo unspecified),4.85% (inactive)

row,Compound,inhibition
1,CN(CC(=O)NCCc1ccc(S(N)(=O)=O)cc1)CC(=O)Nc1ccc(Cl)cc1,2.85% (inactive)
2,COC(=O)c1ccc(NC(=O)CN(c2ccc(C)cc2)S(=O)(=O)c2c(C)n[nH]c2C)cc1,3.33% (inactive)
3,O=c1c2ccccc2ccc2ccc(P(=O)(O)O)cc12,0.55% (inactive)
4,Cc1cc(C)n(CCNCc2c(C(=O)N3C[C@@H](C)O[C@@H](C)C3)nc3ccc(Cl)cn23)n1,5.28% (inactive)
5,CN(C)c1ccc(CNC(=O)CN2C(=O)COc3ccc(S(=O)(=O)N4CCCC4)cc32)cc1,2.18% (inactive)
6,O=C(COc1ccc(S(=O)(=O)NCCc2ccccc2)cc1)N1CCCC1,7.8% (active)
7,COc1ccccc1NC(=O)CSc1nnc(-c2ccoc2C)n1CCc1ccccc1,4.08% (inactive)
8,N#Cc1ccccc1NC(=O)COc1c(Br)cc(Br)c2cccnc12,-0.22% (inactive)
9,COC(=O)c1ccccc1NC(=O)CSc1ccccn1,-0.76% (inactive)
10,Cc1cccc(OCc2nnc(SCc3nc4cc(C(F)(F)F)ccc4c(=O)[nH]3)o2)c1,4.23% (inactive)
11,Cn1c(=O)cc(SCC(=O)N2CCCC2)c2cc(Cl)ccc21,-25.5% (inactive)
12,Cc1cc(=O)oc2cc(OCC(=O)N3CCN(c4ccc(F)cc4)CC3)c(Cl)cc12,-4.94% (inactive)
13,COc1ccccc1C(CNC(=O)c1ccc(C)c(S(=O)(=O)N2CCCCC2)c1)N(C)C (stereo unspecified),1.36% (inactive)
14,COc1ccc(OCCn2ccnc2C)cc1,1.4% (inactive)
15,O=C(Nc1ccc(OC(F)(F)F)cc1)c1ccc2c(c1)no[n+]2[O-],6.4% (active)
16,O=C(NC(c1ccc(-c2ccccc2)cc1)c1cnccn1)C1CCN(CCOc2ccc(Cl)cc2Cl)CC1 (stereo unspecified),-3.71% (inactive)
17,CC(OC(=O)c1ccccc1NCCO)C(=O)Nc1ccnn1C(C)C (stereo unspecified),44.6% (active)
18,COc1ccc(NC(=O)C(C)N2c3cccc4cccc(c34)S2(=O)=O)c(OC)c1 (stereo unspecified),0.54% (inactive)
19,COc1ccc(S(=O)(=O)N2CCCCC2)cc1NC(=O)COc1ccccc1,0.41% (inactive)
20,COc1cc(C(=S)N2CCOCC2)ccc1O,11% (active)
21,CCOC(=O)N1CCN(C(=O)C2CCN(S(=O)(=O)c3cc(Cl)ccc3OCC)CC2)CC1,3.03% (inactive)
22,CCOc1cccc(-c2nnc(SCC(=O)NC3CC3)n2C)c1,-0.29% (inactive)
23,OCC[C@H]1C[C@@H](O)[C@H](O)[C@@]2(OCCc3ccccc32)O1,1.02% (inactive)

row,Compound,inhibition
1,O=Nc1c(O)cc(O)c2ccccc12,12.5% (active)
2,COc1cccc(-n2c(SCC(=O)NC3CCS(=O)(=O)C3)nc3ccccc3c2=O)c1 (stereo unspecified),-0.16% (inactive)
3,O=c1ccc2c(-c3ccccc3S(=O)(=O)O)c3ccc(O)c(O)c3oc-2c1O,52.3% (active)
4,CN(C1CCS(=O)(=O)C1)S(=O)(=O)c1ccc2ccccc2c1 (stereo unspecified),0.18% (inactive)
5,COCCNC(=O)CSc1nc(N)c(NC(=O)c2ccco2)c(=O)[nH]1,-1.82% (inactive)
6,O=C(c1ccc(OC2CCN(C/C=C/c3ccc(F)cc3)CC2)cc1)N1CCCCC1,4.14% (inactive)
7,CCNS(=O)(=O)c1ccc(NC(=O)c2cncc(Br)c2)cc1,-2.97% (inactive)
8,Cc1c(NC(=O)C(C)OC(=O)c2ccccc2O)c(=O)n(-c2ccccc2)n1C (stereo unspecified),-1.15% (inactive)
9,CCOc1ccc(S(=O)(=O)N2CCCCC2)cc1NC(=O)CN1CCCC1c1cccs1 (stereo unspecified),8.67% (active)
10,CCc1nnc(NC(=O)CSc2nc3ccccc3c(=O)n2CCCOC)s1,2.09% (inactive)
11,CC(=O)c1cccc(NC(=O)C2CCN(C(=O)c3ccccc3Cl)CC2)c1,-0.65% (inactive)
12,O=C(O)/C(=C/c1cccnc1)NC(=O)c1ccccc1,-1.66% (inactive)
13,O=[N+]([O-])c1cc(C(F)(F)F)ccc1NCCc1ccncc1,-3.62% (inactive)
14,Cc1ccc(C)c(NC(=O)CN(C)C(=O)COc2ccc3ccccc3c2)c1,0.05% (inactive)
15,Cc1ccc(CN2CCN(Cc3ccccc3-c3ccco3)CC2CCO)o1 (stereo unspecified),-0.29% (inactive)
16,Nc1cc(=O)c2[nH]cnc2[nH]1,16.4% (active)
17,CCOCCCNC(=O)C(NC(=O)Cc1c[nH]c2ccccc12)c1ccc(OC)cc1 (stereo unspecified),-1.97% (inactive)
18,CCOC(=O)C1CCN(C(=O)COc2cc(C)c(Br)c(C)c2)CC1,-1.96% (inactive)
19,CCOc1c2ccc(C(=O)NCc3ccc(OC(F)(F)F)cc3)cc2nn1C,3.17% (inactive)
20,CC(OC(=O)/C=C/c1ccccc1)C(=O)Nc1ccc(C(N)=O)cc1 (stereo unspecified),1.19% (inactive)
21,CCc1ccc(CNC(=O)C2CCCN(c3nc4ccccc4o3)C2)cc1 (stereo unspecified),1.27% (inactive)
22,O=C(NCCc1ccc(C(F)(F)F)cc1)c1ccc2c(c1)OCO2,-1% (inactive)
